Hits are enriched below; roughly 4% of the tested compounds scored in any of these assays.
Shn3 inh set2: inhibitors of Schnurri-3 3'UTR reporter in osteoblasts | Clone20 osteoblast Shn3 3'UTR firefly luciferase, 24 h | inhibition, % at 12.5 µM | 0.52% of 360,000 active | AID 588674;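 active means mean inhibition of at least 75% with every replicate also reaching 75%; inconclusive means mean inhibition at least 75% but some replicate below; inactive means mean inhibition below 75%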;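 further: 0% = median of neutral control wells and 100% = pilot-screen positive control compound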
Mdm2 MdmX PPI: inhibitors of human Mdm2/MdmX interaction | 3% of 330,000 active | SaOS-2 split-luciferase Mdm2/MdmX complementation, luminescence | inhibition, % at 8 µM | O15151+Q00987;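 active means inhibition of at least 50% at 8 µM in the primary screen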
Target sequence (O15151 whole entry, looked up): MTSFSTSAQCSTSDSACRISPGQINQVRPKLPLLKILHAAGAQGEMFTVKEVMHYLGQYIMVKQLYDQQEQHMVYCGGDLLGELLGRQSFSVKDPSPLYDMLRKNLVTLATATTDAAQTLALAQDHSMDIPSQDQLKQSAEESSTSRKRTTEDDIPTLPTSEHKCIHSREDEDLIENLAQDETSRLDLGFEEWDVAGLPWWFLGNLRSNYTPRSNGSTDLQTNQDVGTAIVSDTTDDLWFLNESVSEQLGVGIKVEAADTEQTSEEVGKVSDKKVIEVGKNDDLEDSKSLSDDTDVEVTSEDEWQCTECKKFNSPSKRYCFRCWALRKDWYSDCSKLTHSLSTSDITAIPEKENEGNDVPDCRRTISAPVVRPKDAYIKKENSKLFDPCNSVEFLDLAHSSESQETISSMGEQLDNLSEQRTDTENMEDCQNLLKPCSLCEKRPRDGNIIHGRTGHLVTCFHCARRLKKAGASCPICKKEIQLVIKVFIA
Target sequence (Q00987 whole entry, looked up): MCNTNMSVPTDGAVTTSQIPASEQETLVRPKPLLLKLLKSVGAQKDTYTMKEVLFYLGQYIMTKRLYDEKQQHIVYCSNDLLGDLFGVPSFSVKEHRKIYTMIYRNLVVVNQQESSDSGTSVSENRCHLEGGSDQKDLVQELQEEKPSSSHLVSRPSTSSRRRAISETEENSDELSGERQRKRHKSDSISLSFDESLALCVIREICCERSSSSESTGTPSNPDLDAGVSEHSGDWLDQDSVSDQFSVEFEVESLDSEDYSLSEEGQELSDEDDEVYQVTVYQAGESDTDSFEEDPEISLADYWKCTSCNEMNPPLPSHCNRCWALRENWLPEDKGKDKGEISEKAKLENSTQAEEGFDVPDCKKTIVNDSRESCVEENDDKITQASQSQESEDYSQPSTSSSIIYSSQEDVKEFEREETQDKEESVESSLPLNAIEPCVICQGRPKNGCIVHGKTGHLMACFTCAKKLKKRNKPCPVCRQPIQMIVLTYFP
Beta apoptosis: beta cell apoptosis inhibition. protection from apoptosis, % (no concentration beside the values). INS-1E cytokine-induced death, ATP luminescence, 48 h; percent of positive-control rescue, neutral wells zero. 0.8% of 300,000 active. AID 435005;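 active means Every replicate reaches about 75%, or at least half do and their mean reaches it too, limit read from the data; inconclusive means At least half of replicates reach the limit but their mean does not; inactive means Under half of replicates reach the limit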;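 further: 0% = cytokine-treated negative control wells and 100% = positive control rescue; higher means more ATP so stronger rescue from cytokine killing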
CSC inhib: blocks cancer stem cells | cancer stem cell-like cells viability, luminescence | inhibition, % at 7.5 µM | 1.1% of 300,000 active; in the data active means inhibition above about 75%; inconclusive means no clear call, values can overlap the other calls; tested in HMLE shEcad cells
PAX8 inh HTS: inhibitors of PAX8 transcriptional activity in RMG-I cells; RMG-I TPO-luciferase reporter, SteadyGlo, 24 h; inhibition, % at 12.6 µM; 1.2% of 360,000 active;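 active means mean replicate inhibition at least 60% with every replicate also reaching 60%; inconclusive means only one of the two criteria is met; inactive means mean below 60% and not all replicates reaching 60%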;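 further: luciferase light reporting Pax8 driven TPO promoter activity; plate controls were median of neutral control wells for no effect and mitoxantrone controls for full effect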
Gli-Sufu antag: Gli-Sufu pathway antagonism | Sufu-KO-LIGHT fibroblasts, Gli luciferase reporter luminescence | inhibition, % at 5 µM | 0.74% of 340,000 active | AID 588413;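 active means inhibition above about 55%, limit read from the data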;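 further: 0% = DMSO-treated cells and 100% = wells with medium but no cells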
Mdm2 MdmX conf: human Mdm2/MdmX binding inhibition, confirmed | luminescent assay | AID 489028 | inhibition, % at 8 µM | shares compounds with Mdm2 MdmX PPI | 55% of 10,000 active; in the data active means inhibition above about 40%
FLuc counter: inhibits full-length luciferase, flagging false Mdm2/MdmX hits. AID 504607. inhibition, % at 8 µM. SaOS-2 full-length luciferase counterscreen, luminescence. 77% of 6,200 active. shares compounds with Mdm2 MdmX PPI;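 active means mean inhibition at 8 µM reaching about 37%, which flags the compound as non-specific, limit read from the data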;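 further: p53-null SaOS-2 cells with luciferase driven by a doxycycline-inducible promoter; compound on cells about two nights before reading with doxycycline added after day one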
An asterisk follows results filed as active; ? = inconclusive; · = not tested or not shown; ! = a repeat was not active.

SMILES	Shn3 inh set2	Mdm2 MdmX PPI	Beta apoptosis	CSC inhib	PAX8 inh HTS	Gli-Sufu antag	Mdm2 MdmX conf	FLuc counter
C[C@H](CO)N1C[C@H](C)[C@@H](CN(C)C(=O)NC2CCCCC2)Oc2c(NC(=O)Nc3cccc4ccccc34)cccc2C1=O	·	·	·	·	5.4	·	·	·
CC1CCCCN1S(=O)(=O)c1ccc(C(=O)N(CCCN(C)C)c2nc3ccc(Br)cc3s2)cc1 (stereo not drawn)	-10.0	76.8*	3.5	23.4	0.0	48.4	33.0	60.8*
O=C(C1CC1)N1CC2(C1)[C@H](c1ccccc1)[C@H](CO)N2Cc1cncnc1	·	·	·	·	-5.4	·	·	·
C=CC(=O)Nc1cccc(Oc2nc(Nc3ccc(N4CCN(C)CC4)cc3OC)ncc2Cl)c1	·	·	·	·	14.4	·	·	·
Cc1ccc(S(=O)(=O)CCC(=O)Nc2nc(-c3ccccn3)cs2)cc1	41.6	66.7*	-15.4	26.8	80.3*	1.9	29.4	·
CC1(C)CC(N=Cc2c(O)n(Cc3ccc4c(c3)OCO4)c(=O)c3ccccc23)CC(C)(C)N1	-2.9	93.1*	2.3	-10.1	3.4	8.6	39.5	68.9*
CC(=O)c1sc(NC(=O)CCS(=O)(=O)c2ccc(Cl)cc2)nc1C	-21.0	50.9*	-45.7	20.1	89.3*	5.6	51.9*	68.7*
O=C(CSc1nnc(-c2cccnc2)n1-c1ccccc1)Nc1ccccc1	-1.8	50.2*	-2.8	17.9	·	-9.5	17.0	·
CCCCCCSc1ccc(-c2nc3ccc(Cl)cn3c2NCCCC)cc1OC	4.9	-8.3	·	·	-20.8	3.3	·	·
O=C(NCCO)C(=O)Nc1cc2c3c(c1)CC(=O)N3CCC2	4.4	-51.6	-1.3	9.8	-12.8	0.8	·	·
CCOC(=O)c1ccc(-c2ccc(C3Nc4ccccc4C(=O)N3O)o2)cc1 (stereo not drawn)	12.4	72.4*	6.7	-3.9	-115.1	-12.9	62.5*	58.0*
CCN(C[C@H]1[C@H](c2ccccc2)[C@@H](CO)N1S(C)(=O)=O)C(=O)C1CCC1	·	·	·	·	6.9	·	·	·
Cc1cc(=O)oc2cc(OCC(O)CN3CCN(c4ccccc4)CC3)ccc12 (stereo not drawn)	-11.9	-1.7	2.0	2.3	·	-8.2	·	·
CO[C@H]1CN(C)C(=O)c2cc(NC(=O)Cc3ccccc3)ccc2OC[C@@H](C)N(CC2CC2)C[C@H]1C	·	·	·	·	-6.7	·	·	·
Cc1n[nH]c(=S)n1/N=C/c1ccc(-c2ccc(Cl)cc2)o1	-12.4	93.9*	1.1	11.8	-7.7	2.7	-2.6	·
CNC[C@H]1Oc2ccc(NC(=O)NC(C)C)cc2CC(=O)N([C@H](C)CO)C[C@@H]1C	·	·	·	·	18.6	·	·	·
O=C(Nc1nc(-c2ccncc2)cs1)c1ccc(F)cc1	-34.7	66.3*	3.4	-6.6	22.7	1.5	22.2	·
CCOc1ccc(-c2cc(C(=O)Nc3ccc4c(c3)OCCO4)c3ccccc3n2)cc1	3.0	50.5*	30.4	50.6	·	-39.3	40.4*	97.4*
CCCCCc1cc(=O)oc2c(C(CCN(CC)CC)c3ccc(OC)cc3)c(OC)cc(OC)c12 (stereo not drawn)	-14.6	99.8*	97.6*	12.6	23.6	6.2	33.8	51.3*
O=C([C@@H]1[C@@H](CO)[C@@H]2Cn3c(ccc(-c4ccccc4F)c3=O)[C@H]1N2C(=O)C1CC1)N1CCOCC1	·	·	·	·	-11.8	·	·	·
CCCCCc1ccc(OCCC[n+]2ccccc2)c(CCCCC)c1	?	88.6*	113.2*	10.7	95.9*	82.8*	75.7*	21.7
CN=c1scc(-c2ccccc2Br)n1/N=C/c1ccc[nH]1	·	60.1*	12.2	31.3	·	·	69.2*	143.3*
Cc1ccccc1-c1cnc2c(c1)C(=O)N([C@H](C)CO)C[C@H](C)[C@@H](CN(C)Cc1cncnc1)O2	·	·	·	·	-26.3	·	·	·
CS(=O)(=O)N(CC(=O)N1CCCCCC1)c1ccc(Cl)cc1	2.6	24.8	-13.4	-5.6	-13.4	11.6	·	·
C[C@H](O)C#Cc1ccc([C@@H]2[C@H]3CN(S(=O)(=O)Cc4ccccc4)CCCCN3[C@H]2CO)cc1	·	·	·	·	17.4	·	·	·
SMILES	Shn3 inh set2	Mdm2 MdmX PPI	Beta apoptosis	CSC inhib	PAX8 inh HTS	Gli-Sufu antag	Mdm2 MdmX conf	FLuc counter
Cc1ccc(-c2csc(NC(=S)NC(=O)/C=C/c3ccco3)n2)cc1	-15.2	59.2*	5.1	71.2	·	-3.8	51.4*	59.3*
CC(=O)N1CCc2cc(S(=O)(=O)N3c4ccccc4CC3C)ccc21 (stereo not drawn)	16.6	60.6*	11.8	-5.7	·	-0.4	53.8*	57.8*
Cn1nnnc1Sc1ncnc2scc(-c3ccccc3Br)c12	-4.0	69.8*	-33.1	52.1	82.9*	26.1	67.2*	25.0
COc1ccccc1C(=O)NC(=Nc1nc2ccccc2o1)NC(=O)c1ccccc1OC	6.0	87.5*	25.6	18.3	·	-4.8	55.1*	88.2*
CC(=O)N1CCN(c2ccccc2NC(=O)c2cc3ccccc3o2)CC1	-2.4	5.7	-4.2	-11.9	21.1	9.8	·	·
Cc1ccc(-c2csc3nc4c5ccccc5c(NCCCN5CCOCC5)nn4c(=O)c23)cc1	·	37.1	-5.4	34.5	·	·	·	·
O=C1CN(C(=O)COc2cccc(F)c2)c2ccccc2N1	·	5.4	4.7	·	11.8	·	·	·
C[C@@H]1CN([C@@H](C)CO)C(=O)Cc2cc(NS(C)(=O)=O)ccc2O[C@@H]1CN(C)S(=O)(=O)c1ccccc1	·	·	·	·	4.9	·	·	·
COC(=O)C[C@@H]1C[C@@H]2c3cc(NS(=O)(=O)c4ccccc4)ccc3O[C@@H]2[C@H](CO)O1	·	·	·	·	-9.5	·	·	·
C=CCC[C@H](Cc1ccc(F)cc1)C(=O)OC[C@@H](Cc1c[nH]c2ccccc12)NC(=O)[C@H](CC=C)CC(=O)N(CCO)Cc1ccccc1	?	93.8*	-13.1	92.4*	76.7*	2.0	34.0	·
COc1ccc(-c2nn(C)c(=O)c3ccccc23)cc1NS(C)(=O)=O	2.7	68.2*	-22.3	15.9	7.1	13.4	27.1	·
CC1=CC(C)(C)N2C(=O)C3(C(C#N)=C(N)Oc4cc(O)ccc43)c3c(C)c(C)cc1c32 (stereo not drawn)	31.9	67.6*	-4.1	43.5	·	-1.5	61.2*	48.1*
Cc1nc(SCC(=O)Nc2ccc(S(=O)(=O)N3CCOCC3)cc2)c2c(C)c(C)sc2n1	-0.1	81.9*	10.5	21.5	43.2	10.8	44.2*	28.6
Oc1cccc2ccc(Nc3ccccn3)nc12	79.1	71.9*	105.9*	103.6*	·	15.0	100.2*	52.0*
